Screens from PubChem.
Rows were chosen to be rich in hits. Some 1.3% of all compounds tested hit in one or more screens of this group.
Efflux pump mplx: antifungal efflux pump inhibition, Nile Red retention; S. cerevisiae Candida pump triplex; inhibition, % at 10 µM; 330,000 tested, 0.44% active; AID 485275;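 active = plate passing quality check with inhibition over a set limit, or well fluorescence over plate mean plus 4 SD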;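 also: Nile Red retained in pooled yeast measured as flow cytometry median fluorescence; 0% = buffer negative control and 100% = Enniatin B positive control; higher means more Nile Red kept so more efflux inhibition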
MEP2 TOR yeast: alters MEP2-GFP fluorescence in TOR pathway yeast screen | S. cerevisiae MEP2-GFP strain, flow cytometry GFP, 3 h; 100% = DMSO control level | GFP response vs DMSO, % at 10 µM | 330,000 tested, 0.51% active | AID 2016;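 active = GFP response versus DMSO above a set limit, roughly screen mean plus 3 SD, cut at about 180% in these data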;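 also: median GFP fluorescence of the barcode-gated MEP2-GFP cells per well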
RPL19A-GFP yeast: alters RPL19A-GFP fluorescence in TOR pathway yeast screen; S. cerevisiae RPL19A-GFP strain, flow cytometry, 3 h; hits give low values; percent response vs DMSO, % at 10 µM; 330,000 tested, 0.3% active;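 active = percent response vs DMSO below 50%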;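 also: median channel GFP fluorescence of the barcoded RPL19A-GFP strain; ratio of sample median GFP to plate DMSO average so 100% = DMSO; lower means less RPL19A-GFP as with rapamycin TOR inhibition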
CIT2-GFP yeast: yeast TOR pathway CIT2-GFP modulation; S. cerevisiae CIT2-GFP strain, flow cytometry, 3 h; 100 means same as DMSO wells; GFP response vs DMSO, % at 10 µM; 320,000 tested, 0.065% active;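 active = GFP response relative to DMSO above a set limit, near the screen mean plus 3 SD, cut at about 150% in these data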;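 also: ratio of well median GFP fluorescence to mean of DMSO wells on the plate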
LAP4 TOR yeast: modulators of TOR pathway LAP4-GFP in S. cerevisiae | S. cerevisiae LAP4-GFP multiplex, flow cytometry GFP, 3 h; median GFP as percent of DMSO wells | GFP response vs DMSO, % at 10 µM | 320,000 tested, 0.34% active | AID 2023;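 active = GFP response vs DMSO above a set limit, about the screen mean plus 3 SD, cut at about 150% in these data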
AGP1 TOR yeast: alters AGP1-GFP fluorescence in TOR pathway yeast screen; S. cerevisiae AGP1-GFP multiplex flow cytometry, 3 h; GFP as percent of DMSO wells; GFP response vs DMSO, % at 10 µM; 320,000 tested, 0.02% active;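 active = GFP response relative to DMSO above a set limit, near screen average plus 3 SD, cut at about 150% in these data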;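 also: median GFP channel fluorescence of the gated AGP1 strain per well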
LAP4 cherry2: reconfirmed LAP4-GFP TOR pathway modulator in yeast; 590 tested, 20% active; S. cerevisiae LAP4-GFP strain, flow cytometry GFP, 3 h; GFP response vs DMSO, % at 10 µM; shares compounds with LAP4 TOR yeast;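 active = GFP signal as percent of the solvent control above about 150%, meaning raised reporter expression, limit read from the data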;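 also: ratio of well median GFP fluorescence to plate DMSO mean so 100% = DMSO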
MEP2 cherry2: yeast MEP2-GFP modulation, second cherry pick | 590 tested, 10% active | GFP response vs DMSO, % at 10 µM | S. cerevisiae MEP2-GFP strain, flow cytometry GFP, 3 h | shares compounds with LAP4 TOR yeast;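 active = GFP signal above 150% of the solvent control wells, that is a rise of more than half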;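 also: median channel GFP fluorescence of all gated yeast cells per well; ratio of median GFP to plate DMSO average so 100% = DMSO level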
RPL19A GFP CP2: reconfirmed modulator of RPL19A-GFP TOR reporter in yeast. 590 tested, 3% active. shares compounds with LAP4 TOR yeast. GFP response vs DMSO, % at 10 µM. S. cerevisiae RPL19A-GFP strain, flow cytometry GFP, 3 h; hits give low values; 100% means same as DMSO wells;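 active = under 65% GFP response relative to DMSO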;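 also: median GFP channel fluorescence per well over the all cells gate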
CIT2 GFP CP2: yeast CIT2-GFP TOR reporter modulation, second cherry pick. 590 tested, 8% active. GFP response vs DMSO, % at 10 µM. S. cerevisiae CIT2-GFP strain, flow cytometry GFP, 3 h; DMSO control wells read 100%. shares compounds with LAP4 TOR yeast;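 active = GFP response vs DMSO above about 150%, limit read from the data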;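 also: median green fluorescence per well over all gated yeast cells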
AGP1-GFP pick2: second confirmation of modulators of TOR reporter AGP1-GFP in yeast | AID 2643 | S. cerevisiae AGP1-GFP strain, flow cytometry GFP, 3 h | shares compounds with LAP4 TOR yeast | percent response vs DMSO, % at 10 µM | 590 tested, under 10 active;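 active = over 150 percent of DMSO response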;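 also: median GFP channel fluorescence over all cells without mother daughter split; sample median GFP divided by mean DMSO control so 100% equals DMSO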
Yeast autofluor: counter-screen for compound autofluorescence in yeast s288c cells. shares compounds with LAP4 TOR yeast. S. cerevisiae s288c, 520 nm autofluorescence, flow cytometry, 3 h; hits give high values; zero means same as solvent-only cells. fluorescence change (kMESF span) at 33 µM. 610 tested, under 10 active;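 active = fluorescence span over the dose series, or activity score, above about 33, limit read from the data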
s288c autofl DR: yeast s288c autofluorescence artifact in dose response; shares compounds with LAP4 TOR yeast; S. cerevisiae s288c parental, compound autofluorescence, flow cytometry, 3 h; 110 tested, under 10 active; fluorescence change (span) at 33 µM;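 active = fluorescence change span, or the activity score built from it, above 25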
TORC1 bypass gr: wildtype yeast growth loss with TORC1 bypass cells unaffected. S. cerevisiae BY4741 spot growth rating, 48-72 h; hits give low values. growth rating (0-3) at 30 µM. 120 tested, under 10 active. shares compounds with LAP4 TOR yeast;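 active = growth rating at most 1 for wild type yeast while the TORC1 bypass strain still grows fully, rated 3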
* marks the source's active call; other numbers are inactive results; . = no result given; [ ] = remark or other dose.

SMILES | Efflux pump mplx | MEP2 TOR yeast | RPL19A-GFP yeast | CIT2-GFP yeast | LAP4 TOR yeast | AGP1 TOR yeast | LAP4 cherry2 | MEP2 cherry2 | RPL19A GFP CP2 | CIT2 GFP CP2 | AGP1-GFP pick2 | Yeast autofluor | others
N/C(=N\OC(=O)c1cccc(Br)c1)c1ccccc1 | 0 | 103 | 93 | 120 | 178* | 63 | . | . | . | . | . | 0.1
C=CCC1(CC=C)CCCN1C(=O)C1CCC(=O)N(CCc2ccc(OC)cc2)C1 (configuration not stated) | 0 | 92 | 102 | 94 | 92 | 96 | . | . | . | . | . | .
CC(Oc1ccc(Cl)cc1)C(=O)NNC(=S)NC(=O)c1ccco1 (configuration not stated) | 0 | 101 | 88 | 112 | 242* | 102 | . | . | . | . | . | 0.91 | s288c autofl DR=0.52;TORC1 bypass gr=3
CC(=O)C1C(=O)CC(C)(O)C(C(C)=O)C1c1ccc(N(C)C)cc1 (configuration not stated) | 0 | 103 | 103 | 106 | 104 | 109 | . | . | . | . | . | .
O=C(CCNC(=O)N1CCn2c1nc1ccccc12)NCc1ccc(F)cc1 | 0 | 119 | 60 | 100 | 85 | 17 | 101 | 105 | 100 | 101 | 97 | .
CCSc1nnc2ccc(-c3ccc(OC)c(OC)c3)nn12 | 0 | 97 | 97 | 151* | 89 | 111 | 88 | 108 | 107 | 111 | 98 | .
Cc1cc(C(=O)Nc2nc(-c3ccccn3)cs2)ccc1[N+](=O)[O-] | 0 | 100 | 101 | 98 | 160* | 98 | . | . | . | . | . | 1.3 | s288c autofl DR=0.08;TORC1 bypass gr=3
Cc1ccc(CCN2CC(C(=O)NCCN3CCCCCC3)CC2=O)cc1 (configuration not stated) | 0 | 100 | 98 | 106 | 96 | 98 | . | . | . | . | . | .
COc1ccc(-c2cc(=O)c3c(OC)c(OC)c(OC)c(OC)c3o2)cc1OC | 0 | 93 | 75 | 84 | 234* | 91 | 101 | 101 | 100 | 102 | 97 | .
CC(=O)Oc1oc(-c2ccccc2)nc1C=Nc1ccccc1 | 0 | 94 | 104 | 97 | 140 | 89 | . | . | . | . | . | -0.1
COc1cc(/C=C2\C(=O)N(CCC#N)N=C2C)c(Br)cc1OC(C)C | 0 | 92 | 105 | 89 | 192* | 87 | . | . | . | . | . | -0.41
Cc1c(OCC(F)(F)F)ccnc1CS(=O)c1nc2ccccc2[nH]1 (configuration not stated) | 0 | 94 | 101 | 79 | 158* | 85 | 122 | 106 | 99 | 105 | 101 | .
O=C1ON=C(c2ccccc2)/C1=C/c1ccco1 | 0 | 98 | 91 | 73 | 169* | 80 | . | . | . | . | . | 1.9 | s288c autofl DR=0.73;TORC1 bypass gr=3
